PubChem BioAssay (NCI)
Compounds without any hit were thinned out: in the full panel of roughly 83,000, 20% have a hit.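 Each cell line was grown in a 96-well plate and treated with one concentration of compound for 48 hours. Values below 10 were considered active.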 Activity calls are given as the source filed them.

Experiments:
Test in all cases: NCI-60 one-dose screen, 48 h (100 = growth as untreated, 0 = no growth, -100 = all killed)
Settings in all cases: 10 µM unless noted
RPMI-8226 leukemia = test system: RPMI-8226 leukemia
OVCAR-8 ovarian = test system: OVCAR-8 ovarian
OVCAR-5 ovarian = test system: OVCAR-5 ovarian
OVCAR-4 ovarian = test system: OVCAR-4 ovarian
SK-OV-3 ovarian = test system: SK-OV-3 ovarian
IGROV1 ovarian = test system: IGROV1 ovarian
OVCAR-3 ovarian = test system: OVCAR-3 ovarian
NCI/ADR-RES ovarian = test system: NCI/ADR-RES ovarian
T-47D breast = test system: T-47D breast
BT-549 breast = test system: BT-549 breast
MDA-MB-435 melanoma = test system: MDA-MB-435 melanoma
SW-620 colon = test system: SW-620 colon
MCF7 breast = test system: MCF7 breast
HCT-116 colon = test system: HCT-116 colon
HCC-2998 colon = test system: HCC-2998 colon
KM12 colon = test system: KM12 colon
HS 578T breast = test system: HS 578T breast

Measured: growth

C=C1C(=O)O[C@H]2[C@H]1CC/C(COC(=O)NCc1nc3ccccc3[nH]1)=C\CC[C@@]1(C)O[C@@H]21
inactive: RPMI-8226 leukemia 34.7% | OVCAR-8 ovarian 93.6% | OVCAR-5 ovarian 130% | OVCAR-4 ovarian 82.7% | SK-OV-3 ovarian 101% | IGROV1 ovarian 62.7% | OVCAR-3 ovarian 22% | NCI/ADR-RES ovarian 99.4% | T-47D breast 43.4% | BT-549 breast 86.7% | MDA-MB-435 melanoma 63.1% | SW-620 colon 25.2% | MCF7 breast 36.5% | HCT-116 colon 47.5% | HCC-2998 colon 104% | KM12 colon 99.3%

C#C[C@@]1(O)[C@@H](CO)O[C@@H](n2cc(Cl)c3c(N)ccnc32)[C@@H]1O
active: HCT-116 colon 4.67%
inactive: RPMI-8226 leukemia 39.9% | OVCAR-8 ovarian 26.9% | OVCAR-5 ovarian 111% | OVCAR-4 ovarian 79.9% | SK-OV-3 ovarian 95.4% | IGROV1 ovarian 88.3% | OVCAR-3 ovarian 47.6% | NCI/ADR-RES ovarian 28.5% | T-47D breast 93.8% | BT-549 breast 89.9% | MDA-MB-435 melanoma 75.6% | SW-620 colon 54.8% | MCF7 breast 36.7% | KM12 colon 69.9%

CCOC(=O)C1=C(C)n2nc(CC#N)c(C#N)c2NC1c1ccc(Cl)cc1 (stereo not given)
inactive: RPMI-8226 leukemia 101% | OVCAR-8 ovarian 108% | OVCAR-5 ovarian 103% | OVCAR-4 ovarian 99.3% | SK-OV-3 ovarian 105% | IGROV1 ovarian 84.1% | OVCAR-3 ovarian 89.3% | NCI/ADR-RES ovarian 91.9% | T-47D breast 110% | BT-549 breast 92% | MDA-MB-435 melanoma 100% | SW-620 colon 97.5% | MCF7 breast 90.2% | HCT-116 colon 101% | HCC-2998 colon 99.9% | KM12 colon 85.4%

Cc1nnc(/N=C2\NC(=O)/C(=C/c3ccc(N(C)C)cc3)S2)s1
active: MDA-MB-435 melanoma 9.37%
inactive: RPMI-8226 leukemia 58.9% | OVCAR-8 ovarian 78.6% | OVCAR-5 ovarian 99.9% | OVCAR-4 ovarian 75.4% | SK-OV-3 ovarian 72% | IGROV1 ovarian 60% | OVCAR-3 ovarian 45.4% | NCI/ADR-RES ovarian 52.2% | T-47D breast 73.6% | BT-549 breast 67.4% | SW-620 colon 66.9% | MCF7 breast 53.4% | HCT-116 colon 54.6% | HCC-2998 colon 85.5% | KM12 colon 46.1%

c1ccc2nc(N3CCOCC3)c(N3CCCCC3)nc2c1
inactive: RPMI-8226 leukemia 96.9% | OVCAR-8 ovarian 102% | OVCAR-5 ovarian 105% | OVCAR-4 ovarian 97.6% | SK-OV-3 ovarian 101% | IGROV1 ovarian 107% | OVCAR-3 ovarian 103% | NCI/ADR-RES ovarian 100% | T-47D breast 75.9% | BT-549 breast 109% | MDA-MB-435 melanoma 106% | SW-620 colon 104% | MCF7 breast 93.8% | HCT-116 colon 102% | HCC-2998 colon 103% | KM12 colon 101%

O=C(CCCC(=O)Nc1ccc(-n2nnc3cc(Cl)c(Cl)cc32)cc1)Nc1ccc(-n2nnc3cc(Cl)c(Cl)cc32)cc1
inactive: RPMI-8226 leukemia 81.1% | OVCAR-8 ovarian 25.5% | OVCAR-5 ovarian 87.6% | SK-OV-3 ovarian 31% | IGROV1 ovarian 59.8% | OVCAR-3 ovarian 56.1% | HS 578T breast 49.8% | T-47D breast 36.7% | BT-549 breast 51.2% | MDA-MB-435 melanoma 51.2% | SW-620 colon 49.6% | MCF7 breast 22.6% | HCT-116 colon 45.3% | HCC-2998 colon 93.7% | KM12 colon 70.9%
active: OVCAR-4 ovarian -5.56%

C=C(C)[C@@H]1CC[C@]2(C(=O)N3CCN(C)CC3)CC[C@]3(C)[C@H](CC[C@@H]4[C@@]5(C)C/C(=C/c6ccco6)C(=O)C(C)(C)[C@@H]5CC[C@]43C)[C@@H]12
inactive: RPMI-8226 leukemia 33.7% | OVCAR-8 ovarian 70.7% | OVCAR-5 ovarian 83.2% | OVCAR-4 ovarian 71.7% | SK-OV-3 ovarian 71.3% | IGROV1 ovarian 90.1% | OVCAR-3 ovarian 88.1% | NCI/ADR-RES ovarian 69.8% | T-47D breast 72.7% | BT-549 breast 79.5% | MDA-MB-435 melanoma 72.8% | SW-620 colon 74% | MCF7 breast 36.1% | HCT-116 colon 46.9% | HCC-2998 colon 92.3% | KM12 colon 72.5%

O=C1CCc2ccccc2N1
inactive: RPMI-8226 leukemia 106% | OVCAR-8 ovarian 105% | OVCAR-5 ovarian 103% | OVCAR-4 ovarian 94.7% | SK-OV-3 ovarian 108% | IGROV1 ovarian 98.4% | OVCAR-3 ovarian 102% | NCI/ADR-RES ovarian 101% | T-47D breast 109% | BT-549 breast 107% | MDA-MB-435 melanoma 97.6% | SW-620 colon 102% | MCF7 breast 96.6% | HCT-116 colon 101% | HCC-2998 colon 84.8% | KM12 colon 96.6%

COc1ccc([C@H]2[C@@H](F)C(=O)N2c2cc(OC)c(OC)c(OC)c2)cc1F
inactive: RPMI-8226 leukemia 15.3% | OVCAR-8 ovarian 13.7% | OVCAR-5 ovarian 43.6% | OVCAR-4 ovarian 54.9% | SK-OV-3 ovarian 33.4% | IGROV1 ovarian 31.9% | T-47D breast 74.9% | BT-549 breast 15.3% | SW-620 colon 28.7% | MCF7 breast 12.8% | HCC-2998 colon 32.9% | KM12 colon 10.7%
active: OVCAR-3 ovarian -4.18% | MDA-MB-435 melanoma 0.354% | HCT-116 colon 5.59%

O=C1CCC23OC(c4ccccc4N12)C(O)C(O)C3O (stereo not given)
inactive: RPMI-8226 leukemia 103% | OVCAR-8 ovarian 99.3% | OVCAR-5 ovarian 110% | OVCAR-4 ovarian 105% | SK-OV-3 ovarian 117% | IGROV1 ovarian 98.2% | OVCAR-3 ovarian 96.3% | NCI/ADR-RES ovarian 101% | T-47D breast 110% | BT-549 breast 111% | MDA-MB-435 melanoma 110% | SW-620 colon 103% | MCF7 breast 100% | HCT-116 colon 84.9% | HCC-2998 colon 94.5% | KM12 colon 104%

COc1cc(-c2csc(NC(=O)Nc3cc(Cl)cc(Cl)c3)n2)cc(OC)c1OC
active: OVCAR-8 ovarian 9.3% | OVCAR-4 ovarian -81.4% | IGROV1 ovarian -59.4% | OVCAR-3 ovarian -85.9% | NCI/ADR-RES ovarian 5.24% | T-47D breast -41.5% | SW-620 colon -26.4% | MCF7 breast 8.04% | HCT-116 colon -28.9%
inactive: RPMI-8226 leukemia 13.7% | OVCAR-5 ovarian 39.1% | SK-OV-3 ovarian 14.9% | BT-549 breast 11.5% | MDA-MB-435 melanoma 27.1% | HCC-2998 colon 70.8% | KM12 colon 18.5%

Cc1ccc(C(=O)/C(=C/c2ccc([N+](=O)[O-])cc2)S(=O)Cc2ccccc2)cc1 (stereo not given)
inactive: OVCAR-8 ovarian 18.5% | OVCAR-5 ovarian 39.5% | OVCAR-4 ovarian 35% | SK-OV-3 ovarian 80.2% | NCI/ADR-RES ovarian 14.3% | BT-549 breast 45.8% | MDA-MB-435 melanoma 19.7% | KM12 colon 23.1%
active: RPMI-8226 leukemia -13% | IGROV1 ovarian -7.98% | OVCAR-3 ovarian 0.0452% | T-47D breast -38.3% | SW-620 colon 2.41% | MCF7 breast 1.83% | HCT-116 colon -59.2%

CC(C)NS(=O)(=O)c1cccc(-c2ccc3c4c(n(CCCN(C)C)c(=O)c3c2)-c2ccccc2C4=O)c1
active: HCT-116 colon -66%
inactive: RPMI-8226 leukemia 80.9% | OVCAR-8 ovarian 76.4% | OVCAR-5 ovarian 117% | OVCAR-4 ovarian 101% | SK-OV-3 ovarian 104% | IGROV1 ovarian 90% | OVCAR-3 ovarian 110% | NCI/ADR-RES ovarian 103% | T-47D breast 97.1% | BT-549 breast 95.6% | MDA-MB-435 melanoma 92.9% | SW-620 colon 57.4% | MCF7 breast 38.8% | HCC-2998 colon 96.8% | KM12 colon 93.9%

COC1=CC2C=C(C3N(c4ccccc4)NC(=O)[C@@H]4CCCN34)C(=O)NC2C=C1 (stereo not given in full)
inactive: RPMI-8226 leukemia 110% | OVCAR-8 ovarian 110% | OVCAR-5 ovarian 107% | OVCAR-4 ovarian 96.8% | SK-OV-3 ovarian 104% | IGROV1 ovarian 105% | OVCAR-3 ovarian 104% | NCI/ADR-RES ovarian 101% | T-47D breast 99% | BT-549 breast 97.4% | MDA-MB-435 melanoma 97% | SW-620 colon 105% | MCF7 breast 94.1% | HCT-116 colon 93.8% | HCC-2998 colon 94.8% | KM12 colon 100%

N#CC1C(c2ccc(Cl)cc2)=Nc2c(c(-c3ccccc3)nn2-c2ccccc2)C12C(=O)Nc1ccc(Cl)cc12 (stereo not given)
inactive: RPMI-8226 leukemia 24.7% | OVCAR-8 ovarian 64.6% | OVCAR-5 ovarian 65.2% | OVCAR-4 ovarian 34.4% | SK-OV-3 ovarian 68.6% | IGROV1 ovarian 42.1% | OVCAR-3 ovarian 49.7% | HS 578T breast 51.4% | T-47D breast 46.7% | BT-549 breast 50% | MDA-MB-435 melanoma 34.5% | SW-620 colon 42.1% | MCF7 breast 28.4% | HCT-116 colon 26.2% | HCC-2998 colon 55.2% | KM12 colon 26.1%

CCOC(=O)c1c(C)nc2c(c1N)/C(=C/c1cccs1)C(=O)N2c1ccc(OC)cc1
inactive: RPMI-8226 leukemia 74.5% | OVCAR-8 ovarian 20.5% | OVCAR-5 ovarian 102% | OVCAR-4 ovarian 13.9% | SK-OV-3 ovarian 36.6% | IGROV1 ovarian 45.7% | OVCAR-3 ovarian 32.3% | NCI/ADR-RES ovarian 29% | T-47D breast 19% | BT-549 breast 45.9% | MDA-MB-435 melanoma 59.9% | SW-620 colon 67.6% | MCF7 breast 25% | HCT-116 colon 20.9% | HCC-2998 colon 80.7% | KM12 colon 70.2%

CN1CCN(CC#CCOC(=O)CNC(=O)[C@]23CCC(C)(C)C[C@H]2C2=CC[C@@H]4[C@@]5(C)CC[C@H](O)C(C)(C)[C@@H]5CC[C@@]4(C)[C@]2(C)CC3)CC1
inactive: RPMI-8226 leukemia 76.8% | OVCAR-8 ovarian 81.3% | OVCAR-5 ovarian 101% | OVCAR-4 ovarian 105% | SK-OV-3 ovarian 86.2% | IGROV1 ovarian 90.4% | OVCAR-3 ovarian 94.6% | NCI/ADR-RES ovarian 87.6% | T-47D breast 75.5% | BT-549 breast 88.9% | MDA-MB-435 melanoma 101% | SW-620 colon 86.8% | MCF7 breast 72% | HCT-116 colon 76.2% | HCC-2998 colon 106% | KM12 colon 94.5%

O=C1c2ccccc2C(=O)c2c1oc1c2c(=O)[nH]c2ccccc21
active: OVCAR-4 ovarian -5.49% | OVCAR-3 ovarian -14.8%
inactive: RPMI-8226 leukemia 62.7% | OVCAR-8 ovarian 35.6% | OVCAR-5 ovarian 102% | SK-OV-3 ovarian 104% | IGROV1 ovarian 55.1% | NCI/ADR-RES ovarian 40.8% | T-47D breast 22.5% | BT-549 breast 73.9% | MDA-MB-435 melanoma 83.7% | SW-620 colon 89.2% | MCF7 breast 48.8% | HCT-116 colon 55.5% | HCC-2998 colon 103% | KM12 colon 66.2%
